We go through twelve compounds from PubChem BioAssay (EPA / NIEHS).

Experiment [1] can be described thus: CCTE_Shafer_MEA_acute_spike_number: CCTE's Neural Acute Assay for Total Number of Spikes, Shafer Lab (AID 2284008).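 For AC50: curve fitted for decrease in spike count so AC50 reflects inhibitors.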 In a few lines:
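Using an adaptive detector set to 8x rms noise, spikes were counted in 40-min windows before and after compound addition (0.03-40 uM) to rat cortical networks at 37 C; the well-level change from baseline was analysed relative to DMSO.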

Experiment [2] is described as follows: CCTE_Shafer_MEA_acute_firing_rate_mean: CCTE's Neural Acute Assay for Mean Firing Rate, Shafer Lab (AID 2284009).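 Note: analyzed for loss of signal so actives lower firing rate relative to DMSO.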 In a few lines: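 Rat cortical neuron cultures matured to DIV 13 or 15, equilibrated 20 min at 37 C, then recorded 40 min for baseline. Compound (0.03-40 uM) added and a further 40 min recorded; percent change in mean firing rate calculated per well.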

A short description of experiment [3]: CCTE_Harrill_HTTr_Viability_MCF7: CCTE's 6-hour Cell Viability Assessment for the High-Throughput Transcriptomics (HTTr) Platform, in MCF-7 cells cultured in DMEM + 10% fetal bovine serum, Harrill Lab (AID 2284010). In outline:
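Propidium iodide exclusion, imaged by high-content analysis, gauged viability after a six-hour exposure across eight concentrations. Cells were MCF-7 grown in DMEM with 10% fetal bovine serum; fits run in both directions against DMSO.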

A short description of experiment [4]: CCTE_Harrill_HTTr_Apoptosis_MCF7: CCTE's 6-hour Apoptosis Assessment for the High-Throughput Transcriptomics (HTTr) Platform, in MCF-7 cells cultured in DMEM + 10% fetal bovine serum, Harrill Lab (AID 2284011). In a few lines:
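Apoptosis in MCF-7 cells grown in DMEM with 10% fetal bovine serum was scored after a six hour exposure by high content imaging of caspase-3/7 activation (CellEvent Caspase 3/7 Green), with DMSO serving as negative control and baseline.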

The nature of experiment [5]: CCTE_Harrill_HTTr_CellCount_MCF7: CCTE's Cell Proliferation Assessment for the High-Throughput Transcriptomics (HTTr) Platform, Harrill Lab (AID 2284012; active = hit-call score of the fitted dose curve at least 0.9, where 1 is the maximum;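 note: cells exposed to compound for six hours; intended direction is loss of nuclei count meaning fewer cells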). In a few lines:
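Cell count from high-content imaging of Hoechst-labeled nuclei serves as viability/growth readout. Chemicals were applied to MCF-7 cells in eight concentrations for six hours, with fitting in both directions relative to DMSO.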

The nature of experiment [6]: CCTE_Shafer_MEA_acute_burst_number: CCTE's Neural Acute Assay for Single-Electrode Bursts, Shafer Lab (AID 2284013). In outline: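 Percent change in single-electrode burst number per well, from 40-min recordings taken before and after adding compound (0.03-40 uM) to primary rat cortical neurons on MEA plates at DIV 13 or 15, 37 C.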
Experiment [7] is described as follows: CCTE_Simmons_MITO_basal_resp_rate: CCTE's HepG2 Seahorse XF Respirometric Screening Assay at Basal Respiratory State, Simmons Lab (AID 2284001). The conditions noted are these: actives raise or lower the signal. In outline: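 Basal-phase OCR of HepG2 cells on a Seahorse XF96, analysed by bidirectional fit relative to DMSO vehicle; chemicals at 7 concentrations, 125 nM–100 uM final; three biological replicates; fenpyroximate and 2,4-dinitrophenol positive controls.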

Experiment [8] is described as follows: CCTE_Simmons_MITO_max_resp_rate: CCTE's HepG2 Seahorse XF Respirometric Screening Assay at Maximal Respiratory State [uncoupled], Simmons Lab (AID 2284002). The conditions noted are these: actives raise or lower the signal. In outline:
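Uncoupled (FCCP) respiration of HepG2 cells served as the endpoint, with measurements at 6-minute intervals across a 72-minute run and compounds dosed at 7 concentrations up to 100 uM final.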

A short description of experiment [9]: CCTE_Simmons_MITO_inhib_resp_rate: CCTE's HepG2 Seahorse XF Respirometric Screening Assay at Inhibited Respiratory State [full ETC block], Simmons Lab (AID 2284006). The conditions noted are these: actives raise or lower the signal. In a few lines: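 This endpoint is the respiration rate remaining after rotenone/antimycin A block, in HepG2 cells on a Seahorse XF96. Chemicals spanned 125 nM–100 uM final, in three biological replicates. OCR was read every 6 minutes for 72 minutes and compared with DMSO vehicle.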

Experiment [10] is described as follows: CCTE_Simmons_MITO_viability: CellTiter-Glo Viability Assessment for CCTE's HepG2 Seahorse XF Respirometric Screening Assay [post-hoc], Simmons Lab (AID 2284007; active = hit-call score of the fitted dose curve at least 0.9, where 1 is the maximum;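 for AC50: cells exposed to chemical for 90 min before the ATP read; actives lower ATP signal relative to DMSO baseline meaning reduced viability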). In a few lines:
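Luciferase-coupled ATP read-out after the Seahorse run: HepG2 cells treated 90 minutes with test chemical, 7-point series of 125 nM–100 uM final, in triplicate biological runs. Vehicle DMSO; dichlone as positive control over 8 concentrations.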

Structures are written as SMILES. Inconclusive results are not listed. Calls of active or inactive are those of the source. Rule for the calls, unless noted: active = hit-call score of the fitted dose curve at least 0.9, where 1 is the maximum; inactive = score below 0.9.

For `CCC(=O)C(CC(C)N(C)C)(c1ccccc1)c1ccccc1` (stereo not drawn), the AC50 in experiment [1] is 0.0569 µM (active); in experiment [2] it was 0.052 µM (active). Besides, the result in experiment [3], in [4], in experiment [5] and in experiment [6] was inactive.

Consider `COC(=O)Cc1ccccc1`, for which the result in [1], in [2], in experiment [3], in experiment [4] and in experiment [6] was inactive.

`CC(C)(OO)c1ccccc1`: the result in experiment [1], in [2], in experiment [3], in [5] and in experiment [6] was inactive.

Turning to `CN(CCCC(=O)c1cccnc1)N=O`, the result in experiment [3] was inactive.

Regarding `CCNc1nc(NC(C)(C)C)nc(SC)n1`, the outcome in [3] was inactive.

`O=C(O)C(F)(F)C(F)(F)C(F)(F)C(F)(F)C(F)(F)C(F)(F)C(F)(F)C(F)(F)C(F)(F)C(F)(F)F`: the call in [7], in experiment [8], in [9], in experiment [1], in experiment [2] and in experiment [3] was inactive. Also, the outcome in [4], in [5] and in experiment [6] was inactive.

Consider `CC(=O)[O][Hg][c]1ccccc1`, for which the AC50 was 13.1 µM (active) in [7]; 13.1 µM (active) in [8]; 81.7 µM (active) in [10]; 53.5 µM (active) in experiment [3]; 50 µM (active) in experiment [5]; 0.91 µM (active) in experiment [6]. The call in experiment [9], in experiment [1], in experiment [2] and in [4] was inactive.

In the case of `ClC1(Cl)C2(Cl)C3(Cl)C4(Cl)C(Cl)(Cl)C5(Cl)C3(Cl)C1(Cl)C5(Cl)C24Cl` (stereo not drawn), the result in experiment [1], in experiment [2], in experiment [3], in experiment [5] and in experiment [6] was inactive.

`CC(=O)c1cc(C(C)(C)C)cc2c1CCC2(C)C`: in experiment [3], the outcome was inactive.

Turning to `COC(=O)c1sccc1S(=O)(=O)NC(=O)Nc1nc(C)nc(OC)n1`, the result in experiment [3] was inactive.

Take `C=C(C)C#N`: the result in experiment [3] was inactive.

As for `C[C@]12CCC(=O)C[C@@H]1CC[C@@H]1[C@@H]2CC[C@]2(C)[C@@H](O)CC[C@@H]12`, the compound was classed as inactive in experiment [7], in [8], in [9], in [10], in experiment [3] and in experiment [6]. In addition, the AC50 in experiment [1] and in [2] was 20 µM (active) in each case.
